# Source: PubChem (several laboratories)
# AI-2 QS modul = modulates the Vibrio harveyi AI-2 quorum sensing system. Vibrio harveyi JMH597 AI-2 luminescence/OD600 ratio, 9 h; stronger effect = lower value; strain lacks LuxN and CqsS sensors; 0 = neutral-control median. activity change, % at 7.5 µM. 300,000 tested, 0.4% active. AID 2094; in the data active = activity change below about -75%, passing the limit was not always enough;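 also: luminescence divided by OD600 gain over 9 h not by final OD600 alone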
# NTR1 agonist = NTR1 (human) agonism | AID 493036 | P30989 | activation, % at 20 µM | 330,000 tested, 0.17% active | NTR1-U2OS beta-arrestin-GFP spot imaging, agonist mode;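 active = activation at or above 40% of the spot to cytoplasm intensity ratio, with at least 20 cells analyzed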;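 also: 0% = DMSO without peptide and 100% = 100 nM NTR1 peptide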
# Mot1-301 SUMO = inhibitors of SUMOylation pathway: yeast Mot1-301 growth rescue | S. cerevisiae Mot1-301 growth rescue, ATP luminescence, 38.5C; percent above DMSO median, 100 means doubled | 320,000 tested, 1% active | growth rescue, % at 18.8 µM | AID 2716;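 active = every valid replicate shows activation above 250% relative to neutral control wells; inactive = the rest, any valid replicate at or below 250%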;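 also: OY570 slx delta 5 strain wells were the positive control but not used for scaling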
# Cardio protect = protects H9c2 cardiomyocytes from peroxide injury | H2O2 injury protection, ATPLite, 2 h | protection from H2O2 cell death, % at 20 µM | 360,000 tested, 0.63% active;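 active = compounds giving at least 50% protection of heart cells from peroxide-induced death in the single-dose screen, raw or plate-pattern-corrected value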;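 also: 0% = DMSO wells with peroxide and 100% = DMSO wells without peroxide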
# AHR act = activators of human aryl hydrocarbon receptor; AHR-responsive luciferase reporter cells, luminescence; activation, % at 5 µM; 320,000 tested, 2.5% active; in the data active = activation above about 47%;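 also: 0% = vehicle wells and 100% = reference agonist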
# NR3A LBD binder = NR3A (human) ligand-binding domain modulation | NR3A LBD differential scanning fluorimetry, Tm shift; 0% = protein alone, 100% = glycine-bound protein | Tm shift relative to glycine control, % at 25 µM | 340,000 tested, 2.5% active;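 active = melting temperature shift of at least 10% of the positive control shift, at one fixed dose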
# AHR act cf = confirmation of human aryl hydrocarbon receptor activators | shares compounds with AHR act | human cells, AHR-responsive luciferase reporter, luminescence | activation, % at 9 µM | 2,300 tested, 87% active; in the data active = activation above about 49%;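 also: HepG2 hepatoma cells carrying a DRE-driven firefly luciferase reporter; 0% = vehicle wells and 100% = reference agonist wells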
# PXR act counter = activates human PXR in AHR activator counter-screen; shares compounds with AHR act; cell-based PXR reporter, luciferase luminescence; activation, % at 11.6 µM; 2,300 tested, 88% active; in the data active = activation above about 11%;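 also: human hepatoma DPX-2 cells expressing full-length human PXR; 0% = DMSO and 100% = reference agonist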
# Target sequence (O75469 whole entry, looked up): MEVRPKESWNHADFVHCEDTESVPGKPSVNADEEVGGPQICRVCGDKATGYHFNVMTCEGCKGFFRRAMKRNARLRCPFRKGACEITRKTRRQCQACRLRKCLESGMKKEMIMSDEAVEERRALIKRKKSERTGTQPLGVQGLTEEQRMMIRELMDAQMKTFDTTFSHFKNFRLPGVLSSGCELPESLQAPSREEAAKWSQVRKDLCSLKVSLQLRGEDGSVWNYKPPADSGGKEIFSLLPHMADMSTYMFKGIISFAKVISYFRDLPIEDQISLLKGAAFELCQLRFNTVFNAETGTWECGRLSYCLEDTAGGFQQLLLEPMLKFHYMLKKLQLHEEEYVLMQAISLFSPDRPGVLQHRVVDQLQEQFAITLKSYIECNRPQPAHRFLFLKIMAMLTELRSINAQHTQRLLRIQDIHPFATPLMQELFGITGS
# Active calls of the source: *; / = no result given. Sampled rows, rich in hits. Any-hit rate of the full collection: about 6.2%.
SMILES,AI-2 QS modul,NTR1 agonist,Mot1-301 SUMO,Cardio protect,AHR act,NR3A LBD binder,AHR act cf,PXR act counter
N#CC1=C(N)Nc2nc3ccccc3n2C1c1ccc(Cl)cc1 (stereo not given),19.1,6.1,-11.7,-8.4,98.8*,37.6*,68.7*,48.9*
COc1ccc(C2=NCCn3nc4cc(C(F)(F)F)ccc4c32)cc1,7.8,1.9,39.7,-12.6,79.8*,-3.7,69.2*,41.6*
Cc1cccc(-c2nnc(NC(=O)c3ccco3)s2)c1,30.7,1.4,-8.9,-5.5,164.1*,23.7*,129.0*,53.7*
CC(=O)c1ccc(N2CCN(C(=O)CCS(=O)(=O)c3ccc4c(c3)NC(=O)CS4)CC2)cc1,-9.0,0.7,-24.3,-3.0,1.8,0.2,/,/
COc1cccc(C(=O)/C=C/Nc2ccc(NC(C)=O)cc2)c1,10.5,0.0,-17.4,-3.4,6.1,7.1,/,/
COc1ccccc1NC(=O)Nc1cccnc1,1.8,1.0,-0.8,5.8,122.2*,-2.2,93.2*,/
O=C1c2ccccc2-c2nc3ccccc3nc21,16.9,4.6,35.1,-3.8,114.8*,-0.3,148.9*,/
CCOc1ccc2nc(NC(=O)Cc3cccs3)sc2c1,19.8,2.6,0.2,-15.0,33.8,-7.7,/,/
Cc1snc(SCC(=O)c2ccc(Cl)cc2)c1C#N,17.0,3.4,28.8,-13.2,-6.4,-1.0,/,/
Cc1ccc(-c2cc(N)n(-c3ccc(F)cc3)n2)cc1,4.6,2.7,120.1,-9.1,18.9,-22.5,/,/
Fc1ccc2nc3[nH]c4ccccc4c3nc2c1,8.1,-2.9,19.1,-0.6,133.8*,-0.3,189.2*,21.1*
Cc1nc(N)sc1-c1csc(Nc2ccccc2)n1,16.0,1.2,-17.4,-3.8,81.2*,-6.1,147.0*,19.9*
CCn1nc(C)c(/C=N/NC(=O)Cn2nccc2C)c1C,28.5,0.0,5.1,8.4,3.2,-1.1,/,/
Cc1c(-c2ccc(Br)cc2)nc2ccccn12,15.7,3.9,-6.3,-9.1,165.2*,-2.0,171.6*,14.5*
Cc1c(Cl)c([N+](=O)[O-])nn1Cc1ccc(C(=O)NN)o1,11.2,4.5,1.7,5.8,8.0,-1.2,/,/
Cc1ccc2nc(-c3cccc(NC(=O)c4ccco4)c3)[nH]c2c1,-0.9,0.9,-15.2,-5.1,90.8*,5.3,91.8*,16.0*
CN=C(Nc1ccc(Cl)cc1)c1ccc(C(F)(F)F)cc1,5.0,-1.0,-20.6,-7.7,84.8*,-1.1,98.0*,45.0*
CCOc1cc(N)c(Cl)cc1C(=O)NCC1CN(Cc2ccc(F)cc2)CCO1 (stereo not given),30.6,1.3,-2.2,-3.3,90.3*,0.6,63.2*,180.8*
CC(Sc1nnc(Cc2cccs2)n1C)C(=O)Nc1ccc(C(N)=O)cc1 (stereo not given),/,-0.1,/,8.0,/,-0.7,/,/
Cc1ccsc1/C=N/n1c(-c2ccccc2)n[nH]c1=S,15.1,-1.8,1.4,-1.9,80.2*,0.5,67.6*,46.2*
CCN(CC(=O)NCc1cccs1)C(=O)c1ccc(-c2ccccc2F)o1,/,-1.1,/,-3.9,1.6,-0.3,/,/
c1cncc(-c2nc(-c3ccc4c(c3)OCO4)cs2)c1,16.6,2.5,84.9,-17.8,94.7*,-29.7,80.4*,26.8*
CC(C)Oc1ccc(CN2CCC(n3nccc3NC(=O)C3CC3)CC2)cc1,35.9,-0.5,5.7,4.5,-0.7,-0.3,/,/
O=C(NCc1ccccc1F)C1CCCN1C(=O)Nc1ccc(F)cc1 (stereo not given),-4.7,-0.1,-14.6,-2.7,0.0,0.6,/,/
Cc1ccc(C)c(NC(=S)c2nc3ccccc3s2)c1,21.3,0.8,6.2,-2.8,82.9*,-7.1,134.8*,14.1*
O=c1cc(-c2ccco2)oc2c1ccc1ccccc12,2.3,1.4,1.4,-7.9,79.3*,-1.3,60.9*,24.6*
CCCC(=O)Nc1ccccc1NC(=O)c1ccc2c(c1)OCO2,24.0,0.6,4.3,1.0,8.0,-0.9,/,/
O=C(NCc1ccc(Cl)cc1)c1ccc(-c2ccc(F)c(F)c2)c2ccoc12,/,/,/,-4.5,/,/,/,/
